Key:
[1] = target: Sphingosine kinase 1 (Homo sapiens) (UniProt Q9NYA1); details: at 1 µM;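 also: mean SPHK1 inhibition value reported from the GSK PKIS kinase panel screen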
[2] = target: T1, Sphingosine kinase 2 (Homo sapiens) (UniProt Q9NRA0); details: at 0.1 µM
T1 sequence (whole entry): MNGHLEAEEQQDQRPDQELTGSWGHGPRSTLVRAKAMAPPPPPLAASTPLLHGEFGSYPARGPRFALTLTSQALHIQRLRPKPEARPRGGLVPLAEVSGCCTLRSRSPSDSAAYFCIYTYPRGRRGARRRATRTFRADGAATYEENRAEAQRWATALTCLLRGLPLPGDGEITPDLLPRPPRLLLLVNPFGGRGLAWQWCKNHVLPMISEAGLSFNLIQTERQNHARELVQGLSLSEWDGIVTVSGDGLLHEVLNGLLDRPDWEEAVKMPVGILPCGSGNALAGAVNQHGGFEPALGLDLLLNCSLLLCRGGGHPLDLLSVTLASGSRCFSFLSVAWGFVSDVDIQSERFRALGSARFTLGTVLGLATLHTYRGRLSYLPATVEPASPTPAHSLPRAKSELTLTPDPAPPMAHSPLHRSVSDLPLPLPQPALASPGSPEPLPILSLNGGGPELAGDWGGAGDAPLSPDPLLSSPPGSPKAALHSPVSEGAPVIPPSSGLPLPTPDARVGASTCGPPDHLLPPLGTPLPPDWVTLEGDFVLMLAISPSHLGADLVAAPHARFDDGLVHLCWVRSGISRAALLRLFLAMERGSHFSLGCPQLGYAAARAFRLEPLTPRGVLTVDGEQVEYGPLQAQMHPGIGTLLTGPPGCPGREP

[3] = target: T1, Sphingosine kinase 2 (Homo sapiens); details: at 1 µM
[4] = target: Casein kinase II subunit alpha (Homo sapiens) (UniProt P68400); details: at 0.1 µM
[5] = target: Casein kinase II subunit alpha (Homo sapiens) (UniProt P68400); details: at 1 µM
[6] = target: T2, Inhibitor of nuclear factor kappa-B kinase subunit alpha (Homo sapiens) (UniProt O15111); details: at 0.1 µM
T2 sequence (whole entry): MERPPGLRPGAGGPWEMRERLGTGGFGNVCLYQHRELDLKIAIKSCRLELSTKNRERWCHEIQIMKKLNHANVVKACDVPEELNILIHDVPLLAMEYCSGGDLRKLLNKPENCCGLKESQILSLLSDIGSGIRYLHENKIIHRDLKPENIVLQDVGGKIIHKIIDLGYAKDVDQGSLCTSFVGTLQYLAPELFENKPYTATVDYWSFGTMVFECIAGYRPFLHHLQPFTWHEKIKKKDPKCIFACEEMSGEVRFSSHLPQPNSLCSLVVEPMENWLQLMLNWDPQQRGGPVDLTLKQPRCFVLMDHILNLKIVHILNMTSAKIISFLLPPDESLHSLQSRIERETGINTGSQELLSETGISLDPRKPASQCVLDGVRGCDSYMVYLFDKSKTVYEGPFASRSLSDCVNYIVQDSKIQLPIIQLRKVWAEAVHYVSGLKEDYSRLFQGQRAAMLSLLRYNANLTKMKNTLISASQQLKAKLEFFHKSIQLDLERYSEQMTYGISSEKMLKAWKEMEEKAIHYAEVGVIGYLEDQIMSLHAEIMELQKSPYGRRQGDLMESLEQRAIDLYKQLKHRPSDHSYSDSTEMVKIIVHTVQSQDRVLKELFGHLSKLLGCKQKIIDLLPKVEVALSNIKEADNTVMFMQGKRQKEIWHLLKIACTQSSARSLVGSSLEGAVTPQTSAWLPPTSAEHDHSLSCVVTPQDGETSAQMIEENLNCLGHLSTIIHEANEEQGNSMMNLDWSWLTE

[7] = target: T2, Inhibitor of nuclear factor kappa-B kinase subunit alpha (Homo sapiens); details: at 1 µM
[8] = target: T3, Inhibitor of nuclear factor kappa-B kinase subunit beta (Homo sapiens) (UniProt O14920); details: at 0.1 µM
T3 sequence (whole entry): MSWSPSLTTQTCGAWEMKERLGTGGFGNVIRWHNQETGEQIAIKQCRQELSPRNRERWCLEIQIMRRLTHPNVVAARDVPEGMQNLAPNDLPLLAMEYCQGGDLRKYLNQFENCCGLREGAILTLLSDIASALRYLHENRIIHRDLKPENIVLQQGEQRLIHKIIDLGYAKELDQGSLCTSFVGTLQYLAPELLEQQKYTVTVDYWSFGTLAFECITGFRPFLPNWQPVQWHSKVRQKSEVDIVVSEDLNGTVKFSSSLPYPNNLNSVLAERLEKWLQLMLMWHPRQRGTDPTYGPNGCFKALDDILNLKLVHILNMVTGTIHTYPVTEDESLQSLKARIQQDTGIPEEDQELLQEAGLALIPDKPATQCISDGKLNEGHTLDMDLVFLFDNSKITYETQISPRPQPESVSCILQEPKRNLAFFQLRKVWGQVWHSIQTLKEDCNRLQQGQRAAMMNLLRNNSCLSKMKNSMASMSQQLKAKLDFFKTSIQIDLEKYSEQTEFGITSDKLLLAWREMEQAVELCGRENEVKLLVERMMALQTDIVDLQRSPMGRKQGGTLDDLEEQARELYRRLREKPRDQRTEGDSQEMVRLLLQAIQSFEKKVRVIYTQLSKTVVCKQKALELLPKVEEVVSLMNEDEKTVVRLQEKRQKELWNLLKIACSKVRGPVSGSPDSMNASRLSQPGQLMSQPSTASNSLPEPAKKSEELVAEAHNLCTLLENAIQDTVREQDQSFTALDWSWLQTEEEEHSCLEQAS

[9] = target: T3, Inhibitor of nuclear factor kappa-B kinase subunit beta (Homo sapiens); details: at 1 µM
[10] = target: T4, Inhibitor of nuclear factor kappa-B kinase subunit epsilon (Homo sapiens) (UniProt Q14164); details: at 0.1 µM
T4 sequence (whole entry): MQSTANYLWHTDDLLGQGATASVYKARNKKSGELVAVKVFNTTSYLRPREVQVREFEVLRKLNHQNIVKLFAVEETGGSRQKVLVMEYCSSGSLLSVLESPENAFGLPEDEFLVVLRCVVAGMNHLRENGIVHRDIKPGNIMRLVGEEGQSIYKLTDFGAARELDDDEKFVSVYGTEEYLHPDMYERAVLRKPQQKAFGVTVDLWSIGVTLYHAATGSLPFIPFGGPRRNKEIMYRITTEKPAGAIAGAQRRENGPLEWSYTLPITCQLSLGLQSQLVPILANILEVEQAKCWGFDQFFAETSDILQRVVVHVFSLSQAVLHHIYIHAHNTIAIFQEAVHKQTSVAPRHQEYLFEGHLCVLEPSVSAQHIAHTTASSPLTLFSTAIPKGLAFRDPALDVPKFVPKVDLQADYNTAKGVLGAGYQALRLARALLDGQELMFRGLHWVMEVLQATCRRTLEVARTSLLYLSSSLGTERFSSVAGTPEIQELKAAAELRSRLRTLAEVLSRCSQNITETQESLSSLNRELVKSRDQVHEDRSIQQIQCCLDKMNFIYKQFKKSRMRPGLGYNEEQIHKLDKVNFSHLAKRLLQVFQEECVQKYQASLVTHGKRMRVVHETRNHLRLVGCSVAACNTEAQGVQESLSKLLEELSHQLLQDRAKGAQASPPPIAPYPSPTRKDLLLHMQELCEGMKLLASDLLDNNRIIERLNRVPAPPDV

[11] = target: T4, Inhibitor of nuclear factor kappa-B kinase subunit epsilon (Homo sapiens); details: at 1 µM
[12] = target: T5, Serine/threonine-protein kinase Nek1 (Homo sapiens) (UniProt Q96PY6); details: at 0.1 µM
T5 sequence (whole entry): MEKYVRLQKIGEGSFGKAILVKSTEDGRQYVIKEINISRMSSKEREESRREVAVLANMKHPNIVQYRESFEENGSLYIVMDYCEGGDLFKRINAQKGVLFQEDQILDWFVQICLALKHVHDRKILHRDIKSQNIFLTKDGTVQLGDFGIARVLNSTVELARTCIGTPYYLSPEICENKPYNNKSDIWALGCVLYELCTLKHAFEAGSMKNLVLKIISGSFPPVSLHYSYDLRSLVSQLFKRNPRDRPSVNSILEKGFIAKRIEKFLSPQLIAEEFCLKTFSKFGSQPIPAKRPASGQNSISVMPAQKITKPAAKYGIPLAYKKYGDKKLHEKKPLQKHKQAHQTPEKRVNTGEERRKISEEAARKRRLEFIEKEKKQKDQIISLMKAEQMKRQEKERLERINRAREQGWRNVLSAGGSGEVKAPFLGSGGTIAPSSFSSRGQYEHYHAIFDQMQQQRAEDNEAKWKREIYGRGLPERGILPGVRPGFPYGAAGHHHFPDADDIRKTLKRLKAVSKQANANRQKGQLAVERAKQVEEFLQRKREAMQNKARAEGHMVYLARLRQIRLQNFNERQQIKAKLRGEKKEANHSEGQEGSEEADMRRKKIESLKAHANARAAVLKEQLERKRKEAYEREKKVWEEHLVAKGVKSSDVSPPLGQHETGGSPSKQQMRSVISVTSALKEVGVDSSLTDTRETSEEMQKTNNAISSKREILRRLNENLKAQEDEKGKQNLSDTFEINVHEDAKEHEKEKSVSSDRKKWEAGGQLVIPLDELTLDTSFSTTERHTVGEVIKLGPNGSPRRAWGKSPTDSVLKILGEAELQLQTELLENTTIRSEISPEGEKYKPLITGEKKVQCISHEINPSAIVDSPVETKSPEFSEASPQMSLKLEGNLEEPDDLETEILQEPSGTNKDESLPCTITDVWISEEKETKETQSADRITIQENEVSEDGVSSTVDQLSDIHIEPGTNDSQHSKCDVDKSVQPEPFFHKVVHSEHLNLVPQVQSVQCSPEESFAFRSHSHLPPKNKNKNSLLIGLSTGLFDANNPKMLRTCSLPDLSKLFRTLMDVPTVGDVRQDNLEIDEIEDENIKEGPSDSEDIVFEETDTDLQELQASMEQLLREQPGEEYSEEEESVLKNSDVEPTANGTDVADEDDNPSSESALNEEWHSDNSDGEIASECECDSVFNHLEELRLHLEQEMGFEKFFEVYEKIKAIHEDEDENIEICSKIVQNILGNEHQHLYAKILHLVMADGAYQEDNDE

[13] = target: T5, Serine/threonine-protein kinase Nek1 (Homo sapiens); details: at 1 µM
[14] = target: T6, Serine/threonine-protein kinase Nek2 (Homo sapiens) (UniProt P51955); details: at 0.1 µM
T6 sequence (whole entry): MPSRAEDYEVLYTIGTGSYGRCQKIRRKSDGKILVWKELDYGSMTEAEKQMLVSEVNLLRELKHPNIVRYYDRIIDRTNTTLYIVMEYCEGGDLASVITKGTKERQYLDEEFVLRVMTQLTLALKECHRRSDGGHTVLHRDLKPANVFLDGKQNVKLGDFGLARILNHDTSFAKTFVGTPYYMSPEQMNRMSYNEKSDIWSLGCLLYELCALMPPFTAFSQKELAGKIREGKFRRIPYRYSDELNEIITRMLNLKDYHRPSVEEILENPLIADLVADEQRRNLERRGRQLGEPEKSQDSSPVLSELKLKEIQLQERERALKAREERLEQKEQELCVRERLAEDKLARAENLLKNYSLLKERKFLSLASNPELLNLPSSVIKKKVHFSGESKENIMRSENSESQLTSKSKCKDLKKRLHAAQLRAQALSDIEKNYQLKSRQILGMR

[15] = target: T6, Serine/threonine-protein kinase Nek2 (Homo sapiens); details: at 1 µM
[16] = target: Serine/threonine-protein kinase Nek6 (Homo sapiens) (UniProt Q9HC98); details: at 0.1 µM
[17] = target: Serine/threonine-protein kinase Nek6 (Homo sapiens) (UniProt Q9HC98); details: at 1 µM
[18] = target: Serine/threonine-protein kinase Nek7 (Homo sapiens) (UniProt Q8TDX7); details: at 0.1 µM
[19] = target: Serine/threonine-protein kinase Nek7 (Homo sapiens) (UniProt Q8TDX7); details: at 1 µM
[20] = target: T7, Serine/threonine-protein kinase Nek9 (Homo sapiens) (UniProt Q8TD19); details: at 0.1 µM;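 also: reported value is the mean percent inhibition of NEK9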
T7 sequence (whole entry): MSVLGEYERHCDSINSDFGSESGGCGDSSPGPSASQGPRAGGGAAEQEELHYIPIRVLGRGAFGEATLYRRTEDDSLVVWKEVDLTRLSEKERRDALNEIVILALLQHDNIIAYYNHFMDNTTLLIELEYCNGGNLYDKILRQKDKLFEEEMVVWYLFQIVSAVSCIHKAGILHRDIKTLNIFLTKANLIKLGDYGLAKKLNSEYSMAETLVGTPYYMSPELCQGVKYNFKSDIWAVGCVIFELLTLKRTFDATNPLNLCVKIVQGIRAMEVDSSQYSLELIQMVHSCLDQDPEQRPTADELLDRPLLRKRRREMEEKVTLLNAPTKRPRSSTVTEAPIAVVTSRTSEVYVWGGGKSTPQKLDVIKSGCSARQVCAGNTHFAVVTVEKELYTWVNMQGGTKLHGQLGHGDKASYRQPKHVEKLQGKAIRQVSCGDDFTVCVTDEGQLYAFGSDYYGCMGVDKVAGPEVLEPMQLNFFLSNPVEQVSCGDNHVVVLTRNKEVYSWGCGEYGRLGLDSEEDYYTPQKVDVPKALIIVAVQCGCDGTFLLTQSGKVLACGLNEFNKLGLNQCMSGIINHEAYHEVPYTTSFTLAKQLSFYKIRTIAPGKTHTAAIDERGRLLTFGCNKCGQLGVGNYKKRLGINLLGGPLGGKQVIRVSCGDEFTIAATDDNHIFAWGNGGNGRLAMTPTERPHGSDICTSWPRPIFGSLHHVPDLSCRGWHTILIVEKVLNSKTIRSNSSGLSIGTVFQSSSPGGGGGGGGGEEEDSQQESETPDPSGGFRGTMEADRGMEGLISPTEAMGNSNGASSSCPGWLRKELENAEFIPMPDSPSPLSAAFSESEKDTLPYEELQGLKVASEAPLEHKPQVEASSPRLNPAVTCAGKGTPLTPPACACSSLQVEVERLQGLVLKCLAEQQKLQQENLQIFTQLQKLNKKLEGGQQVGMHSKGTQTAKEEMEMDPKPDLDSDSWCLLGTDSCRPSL

Casein kinase II subunit alpha (Homo sapiens), sequence (P68400 whole entry, looked up): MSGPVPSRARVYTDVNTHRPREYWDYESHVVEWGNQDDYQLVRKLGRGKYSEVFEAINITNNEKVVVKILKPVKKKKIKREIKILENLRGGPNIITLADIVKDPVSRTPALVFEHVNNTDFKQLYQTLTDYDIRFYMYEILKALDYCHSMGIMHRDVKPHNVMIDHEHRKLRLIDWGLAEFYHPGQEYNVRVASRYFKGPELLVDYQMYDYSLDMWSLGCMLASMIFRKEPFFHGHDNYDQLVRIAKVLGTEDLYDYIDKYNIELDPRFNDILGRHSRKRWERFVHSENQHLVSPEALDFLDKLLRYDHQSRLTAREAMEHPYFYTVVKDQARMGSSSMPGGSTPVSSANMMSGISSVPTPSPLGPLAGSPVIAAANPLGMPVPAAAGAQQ
Serine/threonine-protein kinase Nek7 (Homo sapiens), sequence (Q8TDX7 whole entry, looked up): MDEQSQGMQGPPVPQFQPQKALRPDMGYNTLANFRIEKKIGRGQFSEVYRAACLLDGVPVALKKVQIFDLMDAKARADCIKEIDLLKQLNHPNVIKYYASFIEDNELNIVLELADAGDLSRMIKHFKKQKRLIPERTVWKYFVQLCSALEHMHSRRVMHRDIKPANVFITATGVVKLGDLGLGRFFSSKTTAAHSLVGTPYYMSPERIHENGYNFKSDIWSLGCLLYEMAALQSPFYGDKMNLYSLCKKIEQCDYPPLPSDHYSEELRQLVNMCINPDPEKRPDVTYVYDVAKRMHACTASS
Serine/threonine-protein kinase Nek6 (Homo sapiens), sequence (Q9HC98 whole entry): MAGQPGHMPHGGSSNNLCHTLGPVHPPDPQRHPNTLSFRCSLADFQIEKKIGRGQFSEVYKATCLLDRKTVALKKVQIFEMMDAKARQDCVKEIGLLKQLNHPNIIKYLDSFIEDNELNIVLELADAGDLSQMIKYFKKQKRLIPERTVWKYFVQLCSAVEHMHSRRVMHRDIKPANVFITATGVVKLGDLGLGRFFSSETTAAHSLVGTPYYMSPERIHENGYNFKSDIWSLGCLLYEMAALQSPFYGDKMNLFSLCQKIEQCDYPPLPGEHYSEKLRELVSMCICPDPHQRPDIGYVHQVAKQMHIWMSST
Sphingosine kinase 1 (Homo sapiens), sequence (Q9NYA1 whole entry): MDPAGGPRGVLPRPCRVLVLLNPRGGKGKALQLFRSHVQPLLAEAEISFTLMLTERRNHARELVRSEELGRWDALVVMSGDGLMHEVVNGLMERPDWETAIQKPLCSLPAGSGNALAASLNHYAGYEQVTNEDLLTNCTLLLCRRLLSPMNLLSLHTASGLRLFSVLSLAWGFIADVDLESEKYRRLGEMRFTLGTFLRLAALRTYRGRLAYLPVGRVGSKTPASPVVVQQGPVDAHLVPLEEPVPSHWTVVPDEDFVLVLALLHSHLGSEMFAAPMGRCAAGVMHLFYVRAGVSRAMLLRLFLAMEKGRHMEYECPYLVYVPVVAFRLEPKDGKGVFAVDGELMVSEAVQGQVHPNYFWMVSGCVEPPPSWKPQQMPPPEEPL

With `O=C(Nc1n[nH]c2nc(-c3ccco3)c(Br)cc12)C1CC1` the inhibition [1] was -1.04%, the inhibition [2] was 0.57% and the inhibition [3] was 0.07%. It also gave an inhibition [4] of -0.1%, an inhibition [5] of -1.87% and an inhibition [6] of -4.07%. For the same compound, the inhibition [7] was -2.15%, the inhibition [8] was 1.61% and the inhibition [9] was 2.38%. The inhibition [10] was 3.19%, the inhibition [11] was 3.64% and the inhibition [12] was 2.9%. It also gave an inhibition [13] of 1.85%, an inhibition [14] of 4.03% and an inhibition [15] of 3.85%. For the same compound, the inhibition [16] was 3.21%, the inhibition [17] was 0.56% and the inhibition [18] was 4.18%. The inhibition [19] was 3.03% and the inhibition [20] was 1.02%.

— ChEMBL document CHEMBL1961873, “Compounds: GSK PKIS; Assays: Nanosyn kinase panel” (2012)
